Measured values reported in PubChem BioAssay (NCI).
The panel holds about 83,000 compounds, 20% with a hit somewhere; the sample as a whole holds those more often.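 For each line, cells grew in 96-well plates with the test compound present at a single concentration for 48 hours.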 Active and inactive are the calls of the source. The calls were made as follows: active = growth percent below 10; inactive = the rest.

What was measured:
Experiment in all cases: NCI-60 one-dose screen, 48 h (100 = growth as untreated, 0 = no growth, -100 = all killed)
Details in all cases: 10 µM unless noted
SR leukemia = test system: SR leukemia
RPMI-8226 leukemia = test system: RPMI-8226 leukemia
OVCAR-8 ovarian = test system: OVCAR-8 ovarian
OVCAR-5 ovarian = test system: OVCAR-5 ovarian
OVCAR-4 ovarian = test system: OVCAR-4 ovarian
SK-OV-3 ovarian = test system: SK-OV-3 ovarian
IGROV1 ovarian = test system: IGROV1 ovarian
OVCAR-3 ovarian = test system: OVCAR-3 ovarian
HS 578T breast = test system: HS 578T breast
NCI/ADR-RES ovarian = test system: NCI/ADR-RES ovarian

Compound | growth (SR leukemia) | growth (RPMI-8226 leukemia) | growth (OVCAR-8 ovarian) | growth (OVCAR-5 ovarian) | growth (OVCAR-4 ovarian) | growth (SK-OV-3 ovarian) | growth (IGROV1 ovarian) | growth (OVCAR-3 ovarian) | growth (HS 578T breast) | growth (NCI/ADR-RES ovarian)
CN1CCN(c2ccc(Nc3nc(NCCCNS(=O)(=O)c4ccc(Cl)cc4)c4sccc4n3)cc2)CC1 | 5.77% (active) | 4.97% (active) | 17% (inactive) | 39.5% (inactive) | -0.0486% (active) | 54.1% (inactive) | 25.9% (inactive) | -6.9% (active) | 20.2% (inactive) | 47.7% (inactive)
CC(=O)Nc1cc(N2CCOCC2)c2nc(NC(=O)c3[nH]c(C)c(Cl)c3Cl)sc2c1 | 28.6% (inactive) | 55% (inactive) | 67.1% (inactive) | 94.7% (inactive) | -10.8% (active) | 95.5% (inactive) | 82.5% (inactive) | 72.3% (inactive) | 31.3% (inactive) | 48.9% (inactive)
O=C(CCCCCCNC(=O)C(O)(O)C(F)(F)F)Nc1nc2ccccc2s1 | 16.7% (inactive) | 13.5% (inactive) | 8.26% (active) | 1.89% (active) | 35.9% (inactive) | -26.3% (active) | -3.25% (active) | -38.8% (active) | 12.5% (inactive) | 1.87% (active)
COc1ccc(C2c3[nH]c4ccc(Cl)cc4c3CCN2c2oc(CO)nc2C#N)cc1 (stereo not given) | 17.4% (inactive) | 46.3% (inactive) | 45.9% (inactive) | 78.1% (inactive) | 69.7% (inactive) | 101% (inactive) | 39.4% (inactive) | 46.7% (inactive) | 69.1% (inactive) | 43% (inactive)
NC1=NC2(CCCC2)N(c2ccc(S(=O)(=O)Nc3nccs3)cc2)C(N)=N1 | 98.2% (inactive) | 94.1% (inactive) | 105% (inactive) | 101% (inactive) | 110% (inactive) | 114% (inactive) | 103% (inactive) | 116% (inactive) | 109% (inactive) | 100% (inactive)
Cc1[nH]c(C(=O)Nc2ccc(C(N)=O)cc2N2CCOC(C)C2)c(Cl)c1Cl (stereo not given) | 101% (inactive) | 107% (inactive) | 96.8% (inactive) | 98.1% (inactive) | 97.9% (inactive) | 102% (inactive) | 92.2% (inactive) | 109% (inactive) | 94.7% (inactive) | 93.7% (inactive)
COc1ccc(OC)c(NC(=O)CCCCCCNC(=O)C(O)(O)C(F)(F)F)c1 | 12.9% (inactive) | 20.9% (inactive) | 23.4% (inactive) | 26.3% (inactive) | 86.7% (inactive) | 6.28% (active) | 55.2% (inactive) | 40.5% (inactive) | 49.7% (inactive) | 32.8% (inactive)
Cc1ccc2c(n1)C(=O)C(Cl)=C(Nc1cccc(C(=O)OC(C)(C)C)c1)C2=O | 5.81% (active) | 28% (inactive) | 87.3% (inactive) | 130% (inactive) | 65.7% (inactive) | 97.2% (inactive) | 88.2% (inactive) | 37.5% (inactive) | 102% (inactive) | 93.9% (inactive)
C/C(CC1(O)C(=O)Nc2ccccc21)=N\O (stereo not given) | 100% (inactive) | 100% (inactive) | 101% (inactive) | 99.2% (inactive) | 95.1% (inactive) | 108% (inactive) | 97.9% (inactive) | 106% (inactive) | 97.4% (inactive) | 95.9% (inactive)
COc1ccc(NC2=C(Br)C(=O)C(C)=C(C)C2=O)cc1OC | 71.2% (inactive) | 70.8% (inactive) | 96% (inactive) | 121% (inactive) | 14.1% (inactive) | 83.8% (inactive) | 86% (inactive) | 107% (inactive) | 97.6% (inactive) | 97.3% (inactive)
CCCCCCOC(=O)c1cc(-c2ccc(F)cc2)nc2ccccc12 | 107% (inactive) | 110% (inactive) | 98.1% (inactive) | 102% (inactive) | 101% (inactive) | 87.4% (inactive) | 88.3% (inactive) | 104% (inactive) | 94.1% (inactive) | 96.1% (inactive)
CC1(C)CC[C@]2(C(=O)NCCCCCCN(CCCN)CCCN)CC[C@]3(C)C(=CC[C@@H]4[C@@]5(C)CC[C@H](O)C(C)(C)[C@@H]5CC[C@]43C)[C@@H]2C1 | 87.2% (inactive) | 100% (inactive) | 99% (inactive) | 96.8% (inactive) | 109% (inactive) | 114% (inactive) | 101% (inactive) | 106% (inactive) | 110% (inactive) | 98.8% (inactive)
C#CCN(C)CCCOc1ccc(NCc2ccc(/C=C/C(=O)NO)cc2)cc1Cl | 9.72% (active) | 8.55% (active) | 11.9% (inactive) | 6.62% (active) | 22.4% (inactive) | -11.3% (active) | -35.7% (active) | 11% (inactive) | 10.7% (inactive) | -8.39% (active)
CCCC/C(=C\c1ccc(O)c(O)c1)C(=O)NC(Cc1ccccc1)C(=O)C(=O)NCCc1ccc(OC)cc1 (stereo not given) | 105% (inactive) | 89.7% (inactive) | 97.2% (inactive) | 99.3% (inactive) | 92.7% (inactive) | 105% (inactive) | 96.8% (inactive) | 93.7% (inactive) | 91.8% (inactive) | 101% (inactive)
CCCCCN1C(=O)/C(=c2\sc3n(c2=O)C2C(NN=3)N(CC)C(=O)N2CC)c2cccc(C)c21 (stereo not given) | 13.6% (inactive) | 39.1% (inactive) | 73.3% (inactive) | 72.4% (inactive) | 52.1% (inactive) | 89.3% (inactive) | 44.8% (inactive) | 32.9% (inactive) | 34.3% (inactive) | 30.7% (inactive)
COc1ccc(Cn2cc(C#N)c(N)c2C(C)=O)cc1 | 122% (inactive) | 105% (inactive) | 111% (inactive) | 106% (inactive) | 92.9% (inactive) | 105% (inactive) | 106% (inactive) | 108% (inactive) | 102% (inactive) | 104% (inactive)
CCCCN1C(=O)/C(=c2\sc3n(c2=O)C2C(NN=3)N(CC)C(=O)N2CC)c2cccc(C)c21 (stereo not given) | 15.1% (inactive) | 20.3% (inactive) | 44.6% (inactive) | 50.9% (inactive) | 53.8% (inactive) | 82% (inactive) | 34.7% (inactive) | 28.9% (inactive) | 34.4% (inactive) | 24.6% (inactive)
COc1ccc2[nH]cc(/C=N/Nc3ccnc4cc(Cl)ccc34)c2c1 | -27.1% (active) | -62.8% (active) | -70% (active) | -100% (active) | -100% (active) | -95.6% (active) | -94.6% (active) | -82.1% (active) | -49.6% (active) | -60.4% (active)
O=C(Nc1ccccc1)Nc1nc2ccc([N+](=O)[O-])cc2[nH]1 | 70.4% (inactive) | 46.1% (inactive) | 66.9% (inactive) | 75.2% (inactive) | 23.5% (inactive) | 73.4% (inactive) | 45.9% (inactive) | 38.3% (inactive) | 75.5% (inactive) | 69.1% (inactive)
COc1cc2c3c(cc4c5c(ccc4c3c1OC)OCO5)N(CCN(C)C)C2=O | -1.44% (active) | -21.7% (active) | 9.28% (active) | -6.73% (active) | -4.27% (active) | 2.24% (active) | -11.3% (active) | 0.51% (active) | -8.56% (active) | 4.67% (active)
CC(C)NC(=O)c1cc(-c2ccc(NC(=O)Nc3ccc(F)cc3)cc2)nc2cccnc12 | 94.3% (inactive) | 109% (inactive) | 105% (inactive) | 109% (inactive) | 104% (inactive) | 112% (inactive) | 110% (inactive) | 115% (inactive) | 109% (inactive) | 104% (inactive)
CCNCCOc1ccc(/C(=C(/CC)c2ccc(Cl)cc2)c2ccc(OCCCN(C)C)cc2)cc1 | -36.8% (active) | -36.2% (active) | -81.7% (active) | -93% (active) | -88% (active) | -93.8% (active) | -82.3% (active) | -77.4% (active) | -51.1% (active) | -82.5% (active)
CCOC(=O)c1ccc(NC2=C(Cl)C(=O)c3nc(C)ccc3C2=O)cc1 | 22.6% (inactive) | 4.69% (active) | 68.4% (inactive) | 91.5% (inactive) | -62.7% (active) | 94.4% (inactive) | 7.95% (active) | -18.8% (active) | 50.2% (inactive) | 45.9% (inactive)
CN(C)CCCOc1ccc(C(=C(c2ccccc2)C2CCCC2)c2ccc(OCCCN(C)C)cc2)cc1 | -37% (active) | -32.1% (active) | -84.2% (active) | -92.9% (active) | -89.4% (active) | -86.4% (active) | -84.7% (active) | -91.7% (active) | -60.7% (active) | -80% (active)
Cn1c(SCC(=O)c2ccco2)nc2ccccc2c1=O | 91.5% (inactive) | 93.4% (inactive) | 101% (inactive) | 111% (inactive) | 95.5% (inactive) | 107% (inactive) | 86.1% (inactive) | 107% (inactive) | 104% (inactive) | 105% (inactive)
CC(Nc1ncnc2ccc(-c3cnc4cnccn34)cc12)c1ccccc1 (stereo not given) | 38.9% (inactive) | 46.6% (inactive) | 59.7% (inactive) | 68.2% (inactive) | 41.4% (inactive) | 60.6% (inactive) | 5.93% (active) | 67.5% (inactive) | 63.1% (inactive) | 52.6% (inactive)
